Consider nine compounds from PubChem BioAssay (NCATS).

Records with an inconclusive call do not appear. Calls of active or inactive are those of the source. Unless noted, calls come from the whole dose curve; as a rule, active = well fitted curve in the direction sought with a large enough effect; inconclusive = small, poorly fitted or top-dose-only effect, or another doubt; inactive = no such curve, though single readings can be large; an effect the other way counts as inactive or inconclusive.

A short description of experiment [1]: qHTS drug screen for cell cycle checkpoint inhibitors in PARPi-resistant BRCA-mutant ovarian cancer cell lines. (AID 1963452; calls by dose curve; note: potency is the fitted concentration of half-maximal effect). The note with it: PEO1/OlaR viability, CellTiter-Glo luminescence, 96 h; for Z-AUC: stronger effect = lower value. In outline:
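PEO1, PEO4 and PEO1/OlaR ovarian cancer cells, 600 per well, exposed 96 h at 37C to a dilution series. Viability read by CellTiter-Glo luminescence, normalized to DMSO and empty wells; activity summarized as Z-AUC.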
(In general: Quantitative high-throughput screening tests each substance at several concentrations.)

The nature of experiment [2]: qHTS profiling for inhibitors of Plasmodium falciparum proliferation (AID 504749).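 For activity, negative = inhibition: 0% = DMSO vehicle and full inhibition = artemisinin control.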 For all read-outs here: nearly all actives have a fitted effect of over 60% in size. Note: potency is the fitted concentration of half-maximal effect. The note with it: P. falciparum in erythrocytes, SYBR Green DNA, 72 h; for activity, negative = inhibition: at 28.7 µM (top of the series). In outline: (§1)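 Readout was DNA-dye fluorescence from lysed cultures, ex 485/em 535 nm. Parasitized red cells had grown 72 h with compound; data scaled between 0.29 uM artemisinin and DMSO wells and corrected using vehicle-only plates.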

Experiment [3] concerns 3D7. The experiment is described as above. The note with it: P. falciparum in erythrocytes, SYBR Green DNA, 72 h; series mostly up to 28.7 µM. In outline:
as §1

Experiment [4] relates to 7G8. Described as above. To be noted: P. falciparum in erythrocytes, SYBR Green DNA, 72 h; series mostly up to 28.7 µM. In outline:
as §1

In experiment [5] the test system is AS120. The experiment is described as above. The note with it: P. falciparum in erythrocytes, SYBR Green DNA, 72 h; series mostly up to 28.7 µM. In outline:
as §1

For experiment [6], the system named is ATS189. The experiment is described as above. To be noted: P. falciparum in erythrocytes, SYBR Green DNA, 72 h; series mostly up to 28.7 µM. In outline: as §1
The subject of experiment [7] is AA1029. The experiment is described as above. To be noted: P. falciparum in erythrocytes, SYBR Green DNA, 72 h; series mostly up to 28.7 µM. In outline: as §1
Experiment [8] has as its target Cytochrome P450 3A4 (Homo sapiens) (UniProt P08684). Briefly: qHTS for inhibitors of CYP3A4 against the NCATS DSHEA and TCM libraries (AID 1919971).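 Note: % is set by controls: 0 for no effect and ±100 for the full control effect; inhibition lowers luminescence from luciferin made by CYP3A4.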 To be noted: recombinant CYP3A4 enzyme activity, luminescence qHTS; series mostly up to 34.1 µM. In outline: (§2)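 Luminescent P450-Glo readout. Enzyme plus pro-luciferin substrate in manufacturer buffer (typically 100 mM KPO4); 15 min RT preincubation; 1x NADPH regenerating system, 30-45 min RT in the dark; detection reagent 30 min.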

Experiment [9] deals with Cytochrome P450 2D6 (Homo sapiens) (UniProt P10635). Briefly: qHTS for inhibitors of CYP2D6 against the NCATS DSHEA and TCM libraries (AID 1919972). Note: % is set by controls: 0 for no effect and ±100 for the full control effect. The note with it: CYP2D6 enzymatic inhibition, luminescence qHTS; series mostly up to 34.1 µM. In outline: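 Steps: enzyme plus luciferin substrate dispensed; test substances pinned; 15 min RT; 1x NADPH regenerating solution added, 30–45 min RT protected from light; detection reagent, 30 min RT; luminescence measured. Minus-enzyme wells as background.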
Chain of Cytochrome P450 2D6 (Homo sapiens) (P10635 whole entry, looked up): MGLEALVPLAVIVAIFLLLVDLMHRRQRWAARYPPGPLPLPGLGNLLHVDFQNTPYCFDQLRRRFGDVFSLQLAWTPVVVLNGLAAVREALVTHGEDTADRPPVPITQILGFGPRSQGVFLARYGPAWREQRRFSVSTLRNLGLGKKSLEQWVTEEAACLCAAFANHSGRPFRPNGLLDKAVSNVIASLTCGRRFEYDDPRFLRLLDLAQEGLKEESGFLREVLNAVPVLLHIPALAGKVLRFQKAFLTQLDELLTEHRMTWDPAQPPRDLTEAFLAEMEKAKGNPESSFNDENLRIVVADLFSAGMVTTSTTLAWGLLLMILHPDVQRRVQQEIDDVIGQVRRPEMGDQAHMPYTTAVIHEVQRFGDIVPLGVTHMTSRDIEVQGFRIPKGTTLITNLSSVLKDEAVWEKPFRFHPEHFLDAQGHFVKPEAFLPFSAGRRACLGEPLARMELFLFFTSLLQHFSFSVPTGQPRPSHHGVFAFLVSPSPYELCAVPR

Experiment [10] concerns the target Cytochrome P450 2C9 (Homo sapiens) (UniProt P11712). Briefly: qHTS for inhibitors of CYP2C9 against the NCATS DSHEA and TCM libraries (AID 1919973).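 Note: luminogenic pro-luciferin CYP2C9 substrate turned into luciferin with NADPH regeneration; % is set by controls: 0 for no effect and ±100 for the full control effect.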 To be noted: recombinant CYP2C9 enzyme activity, luminescence; series mostly up to 34.1 µM. In outline: as §2
Experiment [11] has as its target Cytochrome P450 2C19 (Homo sapiens) (UniProt P33261). In words: qHTS for inhibitors of CYP2C19 against the NCATS DSHEA and TCM libraries (AID 1919974).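 Note: luminescence from luciferin released by CYP2C19 oxidation of a pro-luciferin substrate; % is set by controls: 0 for no effect and ±100 for the full control effect.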 The note with it: CYP2C19 enzyme inhibition, luminescence qHTS; series mostly up to 34.1 µM. In outline: as §2
Experiment [12] is described as follows: KB-3-1 P-gp reporter qHTS against the NCATS DSHEA and TCM libraries (AID 1919975). Note: 0% is about no effect. The note with it: KB-3-1 parental cells, CellTiter-Glo luminescence viability, 72 h; series mostly up to 26.1 µM. In outline: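 Parental KB-3-1 cells, 500 cells/well, in DMEM with 10% FBS, exposed 72 h at 37 C to compounds in concentration-response. Viability read by CellTiter-Glo luminescence after 30 min at room temperature.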

Experiment [13] has as its target Cytochrome P450 1A2 (Homo sapiens) (UniProt P05177). Briefly: qHTS for inhibitors of CYPIA2 against the NCATS DSHEA and TCM libraries (AID 1919976).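 Note: light from luciferin formed by CYP1A2 from a pro-luciferin substrate; % is set by controls: 0 for no effect and ±100 for the full control effect.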 To be noted: recombinant CYP1A2 enzyme activity, luminescence; series mostly up to 37 µM. In outline:
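Human CYP1A2 with its pro-luciferin substrate in supplier buffer (typically 100 mM KPO4) was pre-incubated with compounds 15 min at RT. Reaction was started with 1x NADPH regeneration solution and run 30-45 min at RT in the dark, then luminescence was read after P450-Glo detection reagent (30 min RT).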

The nature of experiment [14]: qHTS Counterscreen for compound interference against the NCATS DSHEA and TCM libraries (AID 1919978).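 Note: compounds preincubated with 1 µM D-luciferin or buffer before detection reagent; % of control where 0% means no effect.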 To be noted: firefly luciferase detection reagent interference, luminescence. In outline: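 Firefly luciferase detection reagent was added after compounds (19.5 nM–39.8 uM final) had been incubated 15 min at room temperature with 1 uM D-luciferin or with 100 mM phosphate buffer alone. Luminescence was read after 30 min at room temperature.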

A short description of experiment [15]: Dual reporter qHTS for agonist of Pregnane X Receptor (hPXR) against the NCATS DSHEA and TCM libraries: Fluorescence readout (AID 1920058). Note: 0% is about no effect. The note with it: PXR dual reporter cells; series mostly up to 40 µM. In outline: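 hPXR-Luc HepG2 cells (2000/well) in phenol red-free medium with charcoal-stripped FBS attached for 5 h, then were exposed to compounds for about 24 h at 37 °C. Viability was read by CellTiter-Fluor fluorescence (Ex/Em 405/540 nm) after 1 h.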

Experiment [16] addresses Nuclear receptor subfamily 1 group I member 2 (Homo sapiens) (UniProt O75469). In words: Dual reporter qHTS for agonist of Pregnane X Receptor (hPXR) against the NCATS DSHEA and TCM libraries: Luminescence readout (AID 1920059). Note: 0% is about no effect. The note with it: hPXR dual reporter cells, luciferase luminescence agonist; series mostly up to 40 µM. In outline:
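hPXR-Luc HepG2 cells, 2000/well in 5% charcoal-stripped FBS medium, attached 5 h, then exposed 24 h at 37C to compounds. Viability by CellTiter-Fluor, then luciferase luminescence with ONE-Glo.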

For experiment [17] the target is unchanged. Briefly: Dual reporter qHTS for antagonist of Pregnane X Receptor (hPXR) against the NCATS DSHEA and TCM libraries: Luminescence Readout (AID 1920060).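 Note: HepG2 cells carrying hPXR luciferase reporter stimulated with rifampicin at 2 µM; 0% is about no effect.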 To be noted: hPXR dual reporter cells, luciferase luminescence, antagonist mode; series mostly up to 40 µM. In outline:
(§3)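 In antagonist mode, 2 uM rifampicin was added to hPXR-Luc HepG2 cells alongside test substances, incubated 24 h at 37 C; luminescence gave reporter activity, and CellTiter-Fluor fluorescence (405/540 nm) gave viability.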

A short description of experiment [18]: Dual reporter qHTS for antagonist of Pregnane X Receptor (hPXR) against the NCATS DSHEA and TCM libraries: Fluorescence Readout (AID 1920061). Note: 0% is about no effect. To be noted: PXR dual reporter cells, antagonist mode; series mostly up to 40 µM. In outline:
as §3

In experiment [19] the test system is Nanoluciferase (engineered Oplophorus gracilirostris luciferase). In words: Primary Nanoluciferase (NLuc) qHTS assay for identification of artifact compounds. (AID 1845222).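 Note: NLuc secreted into diluted conditioned medium of S16 cells; 0% = DMSO and -100% = no enzyme.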 To be noted: NLuc-conditioned medium, Nano-Glo luminescence, 5 min; series mostly up to 54.1 µM. In outline: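 qHTS format, against NLuc in S16 cell-conditioned medium. Nano-Glo substrate 1:100 was added after 15 min at room temperature. Luminescence was taken after a further 5 min.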

The nature of experiment [20]: Primary redox qHTS assay for identification of artifact compounds. (AID 1845223).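 Note: 0% = DMSO and 100% = reference compound.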 The note with it: Amplex Red/HRP redox cycling with DTT, fluorescence; series mostly up to 53.8 µM. In outline: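 Amplex Red (25 uM) and HRP (250 mU/mL) in HBSS, with compounds for 15 min, then 250 uM DTT for 30 min, room temperature, dark. Fluorescence 525/598 nm read; normalized to DMSO and 10 uM DA3003; Hill fit.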

Where [21] appears, read: measured here: PEO1 parental Z-AUC.

Chain of Nuclear receptor subfamily 1 group I member 2 (Homo sapiens) (O75469 whole entry, looked up): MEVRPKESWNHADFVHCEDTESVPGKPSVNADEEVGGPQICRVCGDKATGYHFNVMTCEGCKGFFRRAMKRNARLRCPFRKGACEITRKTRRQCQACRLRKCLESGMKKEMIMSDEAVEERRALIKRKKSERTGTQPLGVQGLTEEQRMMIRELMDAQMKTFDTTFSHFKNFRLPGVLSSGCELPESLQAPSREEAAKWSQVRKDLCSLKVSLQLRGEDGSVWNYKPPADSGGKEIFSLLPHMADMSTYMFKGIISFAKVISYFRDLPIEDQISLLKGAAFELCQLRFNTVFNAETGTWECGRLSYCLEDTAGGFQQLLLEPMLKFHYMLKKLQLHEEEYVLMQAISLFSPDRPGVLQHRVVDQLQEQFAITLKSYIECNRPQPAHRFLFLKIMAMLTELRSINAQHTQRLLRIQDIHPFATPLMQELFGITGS
Chain of Cytochrome P450 2C9 (Homo sapiens) (P11712 whole entry, looked up): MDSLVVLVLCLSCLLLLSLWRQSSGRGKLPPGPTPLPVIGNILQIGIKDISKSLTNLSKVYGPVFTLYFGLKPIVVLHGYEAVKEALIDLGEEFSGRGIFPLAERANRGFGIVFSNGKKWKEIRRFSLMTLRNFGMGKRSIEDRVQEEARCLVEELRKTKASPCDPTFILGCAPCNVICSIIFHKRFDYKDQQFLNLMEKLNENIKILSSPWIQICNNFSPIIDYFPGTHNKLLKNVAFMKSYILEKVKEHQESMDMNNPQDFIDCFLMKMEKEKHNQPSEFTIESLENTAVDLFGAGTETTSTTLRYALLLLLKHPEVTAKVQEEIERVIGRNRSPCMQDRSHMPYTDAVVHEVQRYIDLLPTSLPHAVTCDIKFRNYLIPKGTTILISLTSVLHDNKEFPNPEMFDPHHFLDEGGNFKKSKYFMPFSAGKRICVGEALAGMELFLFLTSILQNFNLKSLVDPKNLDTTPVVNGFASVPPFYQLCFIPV
Chain of Cytochrome P450 1A2 (Homo sapiens) (P05177 whole entry, looked up): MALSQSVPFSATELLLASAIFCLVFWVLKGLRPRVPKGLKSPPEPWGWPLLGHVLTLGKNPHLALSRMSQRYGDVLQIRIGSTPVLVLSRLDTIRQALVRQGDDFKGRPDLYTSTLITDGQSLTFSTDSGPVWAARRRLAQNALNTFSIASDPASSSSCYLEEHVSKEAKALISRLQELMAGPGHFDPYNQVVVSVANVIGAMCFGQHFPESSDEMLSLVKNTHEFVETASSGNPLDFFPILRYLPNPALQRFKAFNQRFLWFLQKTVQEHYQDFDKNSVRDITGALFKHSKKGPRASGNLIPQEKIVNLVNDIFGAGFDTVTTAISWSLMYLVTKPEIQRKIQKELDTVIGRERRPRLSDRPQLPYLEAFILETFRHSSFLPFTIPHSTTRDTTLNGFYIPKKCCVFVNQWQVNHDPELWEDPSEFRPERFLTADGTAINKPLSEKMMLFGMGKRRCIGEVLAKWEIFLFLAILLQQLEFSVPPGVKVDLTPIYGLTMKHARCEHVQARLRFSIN
Chain of Cytochrome P450 3A4 (Homo sapiens) (P08684 whole entry, looked up): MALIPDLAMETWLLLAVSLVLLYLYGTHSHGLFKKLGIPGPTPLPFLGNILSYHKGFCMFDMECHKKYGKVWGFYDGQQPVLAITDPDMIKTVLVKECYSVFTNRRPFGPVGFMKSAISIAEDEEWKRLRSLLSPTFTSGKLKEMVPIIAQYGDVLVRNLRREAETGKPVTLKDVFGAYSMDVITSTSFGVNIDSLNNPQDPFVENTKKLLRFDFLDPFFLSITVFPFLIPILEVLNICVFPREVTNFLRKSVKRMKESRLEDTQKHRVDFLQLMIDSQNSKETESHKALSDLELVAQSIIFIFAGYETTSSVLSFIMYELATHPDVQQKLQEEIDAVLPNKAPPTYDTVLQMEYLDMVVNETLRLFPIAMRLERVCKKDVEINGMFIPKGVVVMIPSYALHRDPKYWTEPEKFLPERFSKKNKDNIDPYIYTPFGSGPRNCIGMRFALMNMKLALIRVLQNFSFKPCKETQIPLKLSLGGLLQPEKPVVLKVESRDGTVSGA
Chain of Cytochrome P450 2C19 (Homo sapiens) (P33261 whole entry, looked up): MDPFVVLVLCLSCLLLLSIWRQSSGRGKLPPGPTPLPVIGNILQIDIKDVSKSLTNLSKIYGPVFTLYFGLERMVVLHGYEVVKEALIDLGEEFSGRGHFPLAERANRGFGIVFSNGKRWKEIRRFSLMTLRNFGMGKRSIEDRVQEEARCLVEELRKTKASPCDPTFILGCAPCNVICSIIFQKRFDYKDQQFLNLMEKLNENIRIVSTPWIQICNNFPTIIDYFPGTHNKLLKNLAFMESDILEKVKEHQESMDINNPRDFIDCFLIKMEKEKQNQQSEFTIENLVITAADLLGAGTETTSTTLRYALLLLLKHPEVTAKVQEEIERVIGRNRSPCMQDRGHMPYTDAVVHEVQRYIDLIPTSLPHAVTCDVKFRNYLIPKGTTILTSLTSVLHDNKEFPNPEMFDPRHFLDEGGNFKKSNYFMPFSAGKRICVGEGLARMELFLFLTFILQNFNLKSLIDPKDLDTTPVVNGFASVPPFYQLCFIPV

Consider `CCCCCN=C(N)N/N=C/c1c[nH]c2ccc(OC)cc12`, for which the Z-AUC in experiment [1] is -0.801 (inactive); in [1] (setting [21]), -1.05; in [1] (measured here: PEO4 Z-AUC), -1.17. In addition, the Potency in experiment [2] (parasite line A) is 8.91 µM (active); in experiment [2] (parasite line B), 12.6 µM (active); in [3], 8.91 µM (active); in [4] it was 1 µM (active); in experiment [5] it was 10 µM (active); in [6], 5.01 µM (active).

Regarding `C#C[C@]1(O)CC[C@H]2[C@@H]3CCC4=CC(=O)CC[C@@H]4[C@H]3CC[C@@]21CC`, the Z-AUC in experiment [1] was -1.07 (inactive); in [1] (setting [21]), -0.819; in [1] (measured here: PEO4 Z-AUC), -0.784. The results for the activity, negative = inhibition in experiment [2] (parasite line A) and in experiment [2] (parasite line B) were -9.46% (inactive) and -6.83% (inactive), respectively. Moreover, the Potency result in [3], in experiment [7], in experiment [5] and in experiment [6] was “inactive” throughout.

Regarding `OC1C(O)C(O)C(O)C(O)C1O` (centres undefined), the result in experiment [8], in experiment [9], in experiment [10], in experiment [11], in experiment [12] and in [13] was inactive. For the same compound, the compound was classed as inactive in [15], in experiment [16], in [17] and in experiment [18]. Moreover, the max response in experiment [14] is 2.31% (inactive). Also, the results for the activity, negative = inhibition in experiment [2] (parasite line A) and in experiment [2] (parasite line B) were 1.75% (inactive) and 14.4% (inactive), respectively. Moreover, the Potency result in experiment [3], in experiment [4], in experiment [7], in experiment [5] and in experiment [6] was “inactive” each time.

On to `CCN1CCN(C(=O)N[C@@H](C(=O)N[C@@H]2C(=O)N3C(C(=O)O)=C(CSc4nnnn4C)CS[C@H]23)c2ccc(O)cc2)C(=O)C1=O`, for which the Z-AUC in [1] was 0.353 (inactive); in experiment [1] (setting [21]) it was 0.559; in [1] (measured here: PEO4 Z-AUC), 0.224.

Take `Cc1ccc(-c2ncc(Cl)cc2-c2ccc(S(C)(=O)=O)cc2)cn1`: the Z-AUC is 0.855 (inactive) in experiment [1], 0.717 in experiment [1] (setting [21]) and 0.912 in experiment [1] (measured here: PEO4 Z-AUC). The Potency entry in experiment [3] was “inactive”. Besides, the Potency in [4] was 8.91 µM (active).

Turning to `O=C1[C@H](CC[C@H](O)c2ccc(F)cc2)[C@@H](c2ccc(O)cc2)N1c1ccc(F)cc1`, the call in experiment [19] and in [20] was inactive. Besides, the Z-AUC in experiment [1] is 1.11 (inactive); in [1] (setting [21]) it was 1.08; in [1] (measured here: PEO4 Z-AUC), 1.08.

Consider `Nc1nc(Cl)nc2c1ncn2[C@@H]1O[C@H](CO)[C@@H](O)[C@@H]1F`, for which the Potency in [1] was 0.0977 µM (active). In addition, the Z-AUC in [1] (setting [21]) was -1.93; in experiment [1] (measured here: PEO4 Z-AUC) it was -1.97.

As for `CCCCCCCCCCCCCC[N+](C)(C)Cc1ccccc1`, the Potency is 4.47 µM (active) in [2] (parasite line A); 7.94 µM (active) in experiment [2] (parasite line B); 3.55 µM (active) in experiment [3]; 2.24 µM (active) in experiment [4]; 6.31 µM (active) in experiment [7]; 7.08 µM (active) in experiment [5]. Besides, the Potency in [6] was 7.08 µM (active).

Consider `C#C[C@]1(O)CC[C@H]2[C@@H]3CCc4cc(OC)ccc4[C@H]3CC[C@@]21C`, for which the Z-AUC in experiment [1] is 1.12 (inactive); in [1] (setting [21]), 0.901; in experiment [1] (measured here: PEO4 Z-AUC) it was 1.32. In addition, the figures for the activity, negative = inhibition in experiment [2] (parasite line A) and in [2] (parasite line B) were 1.32% (inactive) and 15.1% (inactive), respectively. For the same compound, the Potency entry in experiment [3], in experiment [4], in experiment [7], in experiment [5] and in experiment [6] was “inactive” each time.
